Experimental data reported in PubChem BioAssay (Tox21).
“And” between values parts separate entries of the source, which are not always exact repeats. Equal values may be shown once. Records with an inconclusive call do not appear. Where a call stands in place of a potency, no number is given. The source made the active and inactive calls. The call rests on the fitted dose curve; in most records, active means well fitted activation curve with a large enough effect in the repeat runs; inconclusive means weak or mixed curves; inactive means flat fitted curve, though single readings scatter.
Potency means the concentration at half of the fitted maximal effect.

Assay: A CellTox Green Cytotoxicity Assay to monitor cytotoxicity in HepG2 cells - 24 hour (AID 1224878); further: nearly all actives have a fitted effect of over 45% in size
Conditions: CellTox Green fluorescence; series mostly up to 76.8 µM
Procedure, shortened: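 Real-time, homogeneous cytotoxicity readout: dead-cell DNA staining by CellTox Green in HepG2 monolayers, fluorescence measured at timed intervals up to 40 h of continuous compound exposure.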
In the case of `CC(C)NCC(O)c1ccc(O)c(O)c1` (centres undefined), the Potency was “inactive”.
For `Cn1c(=O)c2c(ncn2C)n(C)c1=O`, the Potency was “inactive”.
In the case of `CCCCCCCCCCCC[N+](C)(C)Cc1ccccc1`, the Potency was 19.1 µM (active) and 23.8 µM (active) and 10.7 µM (active).
For `CCCCCCCC(=O)OCC(COC(=O)CCCCCCC)OC(=O)CCCCCCC`, the Potency was “inactive”.
In the case of `O=C1OC2(c3ccccc31)c1cc(Br)c(O)c(Br)c1Oc1c2cc(Br)c(O)c1Br`, the Potency was 4.97 µM (active) and 12.7 µM (active) and 23.9 µM (active).
For `NS(=O)(=O)c1cc2c(cc1Cl)NCNS2(=O)=O`, the Potency was “inactive”.
In the case of `CC(O)(P(=O)(O)O)P(=O)(O)O`, the Potency was “inactive”.
In the case of `Cc1ccc(S(=O)(=O)O)cc1`, the Potency was “inactive”.
For `CN1CCc2cccc3c2[C@H]1Cc1ccc(O)c(O)c1-3`, the Potency was “inactive”.
With `O=C1NS(=O)(=O)c2ccccc21` the Potency was “inactive”.
With `F[B-](F)(F)F` the Potency was “inactive”.
In the case of `Cc1cc(C)nc(NS(=O)(=O)c2ccc(N)cc2)n1`, the Potency was “inactive”.
For `CN(C)CCOC(c1ccccc1)c1ccccc1`, the Potency was “inactive”.
For `CCOc1ccc(NC(C)=O)cc1`, the Potency was “inactive”.
In the case of `Cc1c(C(=O)O)c(O)cc2c1C(=O)c1c(O)c([C@@H]3O[C@H](CO)[C@@H](O)[C@H](O)[C@H]3O)c(O)c(O)c1C2=O`, the Potency was “inactive”.
With `Cc1ncc([N+](=O)[O-])n1C` the Potency was “inactive”.
With `C/C=C/C=C/C(=O)O` the Potency was “inactive”.
For `O=c1[nH]cnc2c1ncn2[C@H]1CC[C@@H](CO)O1`, the Potency was “inactive”.
With `NC(=O)n1c(O)c(C(=O)c2cccs2)c2cc(Cl)ccc21` the Potency was “inactive”.
In the case of `CCCCCCCCCCCCCCCC[N+](C)(C)Cc1ccccc1`, the Potency was 25.3 µM (active) and 17.7 µM (active) and 19 µM (active).
With `CCN(CC)C(=O)c1cccc(C)c1` the Potency was “inactive”.
For `Cc1ncc([N+](=O)[O-])n1CCO`, the Potency was “inactive”.
In the case of `CN(C)CCOC(C)(c1ccccc1)c1ccccn1` (centres undefined), the Potency was “inactive”.
With `NS(=O)(=O)O` the Potency was “inactive”.
For `C=C(C)C(=O)OCC(C)O` (centres undefined), the Potency was “inactive”.
In the case of `CCCCOC(=O)c1ccc(O)cc1`, the Potency was “inactive”.
In the case of `O=C(O)CC(O)C(=O)O` (centres undefined), the Potency was “inactive”.
In the case of `CCc1nc(N)nc(N)c1-c1ccc(Cl)cc1`, the Potency was “inactive”.
In the case of `CN1[C@@H]2CC(OC(=O)[C@H](CO)c3ccccc3)C[C@H]1[C@@H]1O[C@@H]12` (some centres undefined), the Potency was “inactive”.
